The values that follow come from PubChem BioAssay (NCI).

The structures appear in SMILES notation. Values joined by “and” are separate entries in the source; they are usually repeats but may differ in a detail not shown here. Equal entries are not always repeated. This is part of a sample that, as a whole, favours compounds with a hit. Of some 83,000 tested, about 20% had one in any assay.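 Single-concentration screen, 48 h exposure, 96-well plates. Endpoint: percent growth. Below 10 = active.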 Active and inactive are the calls of the source.

Holding throughout (assay): NCI-60 one-dose screen, 48 h (100 = growth as untreated, 0 = no growth, -100 = all killed)
Holding throughout (details): 10 µM unless noted

Test [1] concerns NCI-H23 lung.
Test [2] has as its system NCI-H226 lung.
The subject of test [3] is NCI-H322M lung.
The subject of test [4] is HOP-62 NSCLC.
Test [5] concerns NCI-H460 lung.
Test [6] relates to HOP-92 NSCLC.
The test system of test [7] is NCI-H522 lung.
The test system of test [8] is A549/ATCC NSCLC.
The subject of test [9] is 786-0 renal.
Test [10] deals with COLO 205 colon.

`O=C1N[C@H]2[C@H](CS[C@H]2CCCCC(=O)N(CCP(c2ccccc2)c2ccccc2)CCP(c2ccccc2)c2ccccc2)N1`: the growth in test [1] was 67.8% (inactive); in test [2] it was 89.5% (inactive); in [3], 79.2% (inactive); in [4], 80.3% (inactive); in test [5], 41.3% (inactive); in test [6], 56.1% (inactive). The growth was 57.6% (inactive) in [7], 76.6% (inactive) in [8], 82.8% (inactive) in test [9] and 29.9% (inactive) in test [10].

For the molecule `Cc1cc(N)c2ccccc2[n+]1CCCCCCCCCC[n+]1c(C)cc(N)c2ccccc21`, the growth in test [1] is 5.83% (active) and -29.4% (active); in test [2] it was 13.8% (inactive) and 31.5% (inactive); in test [3], 11.2% (inactive) and 41.8% (inactive); in test [4], 16.3% (inactive) and 25.4% (inactive); in test [5], 1.44% (active) and -18.2% (active); in test [6], -22.2% (active) and 7.42% (active). Moreover, the growth in test [7] is -8.65% (active) and -8.09% (active); in test [8], 29.9% (inactive) and -17% (active); in [9] it was 18.7% (inactive) and 20.8% (inactive); in [10], -50.2% (active) and -45.7% (active).

For `CCCCCC(CCCCC)C(=O)O`, the growth is 114% (inactive) in [1]; 112% (inactive) in test [2]; 103% (inactive) in test [3]; 98.1% (inactive) in test [4]; 116% (inactive) in [5]; 78.8% (inactive) in [6]. Besides, the growth in test [7] was 88.8% (inactive); in test [8] it was 102% (inactive); in test [9] it was 107% (inactive); in test [10], 102% (inactive).

With `COC(=O)c1nc(=S)[nH]c(C(=O)OC)c1C(=O)c1ccc2ccccc2c1`, the growth in [1] is 97.9% (inactive); in test [2], 86.9% (inactive); in test [3], 97.7% (inactive); in [4], 106% (inactive); in test [5] it was 111% (inactive); in [6], 101% (inactive). Also, the growth in test [7] was 102% (inactive); in test [8], 120% (inactive); in test [9], 114% (inactive); in [10] it was 96.8% (inactive).

For the molecule `CCN1/C(=C\c2cc[n+](CC)c3ccccc23)C=Cc2ccccc21`, the growth in test [1] was 12.7% (inactive); in [2] it was 19.6% (inactive); in [3], 25.4% (inactive); in test [4] it was 18.7% (inactive); in test [5], -32.8% (active); in test [6], -21.9% (active). For the same molecule, the growth in test [7] was 12.4% (inactive); in [8], 18.9% (inactive); in test [9], 25% (inactive); in test [10], -35.2% (active).

With `Nc1nc(N)c2c(ccc3c2ccn3Cc2cccc([N+](=O)[O-])c2)n1`, the growth in [1] was -74.8% (active); in test [2] it was -86.6% (active); in test [3], -91.1% (active); in [4], -83.7% (active); in test [5], -88.6% (active); in [6] it was -72.1% (active). Also, the growth in [7] is -84.3% (active); in test [8], -83% (active); in test [9], -89.6% (active); in test [10], -88.9% (active).

As for `O=C1c2ccccc2C(=O)c2sc(Nc3cccc(Cl)c3)nc21`, the growth in test [1] is -51.4% (active); in [2], -44.3% (active); in test [3], 64.5% (inactive); in [4], -77.3% (active); in [5], 72.1% (inactive); in test [6] it was 65.2% (inactive). Besides, the growth in test [7] was -32% (active); in test [8] it was 30.7% (inactive); in test [9], 8.79% (active); in test [10], 84.7% (inactive).

As to `CC1=CC(O)C2CC1C2(C)C` (stereo not given), the growth in [1] was 112% (inactive) and 110% (inactive); in [2], 98.1% (inactive) and 97.9% (inactive); in [3] it was 101% (inactive) and 97.1% (inactive); in test [4], 93.4% (inactive) and 102% (inactive); in [5], 108% (inactive); in test [6] it was 100% (inactive) and 78.2% (inactive). For the same molecule, the growth in test [7] is 86.2% (inactive) and 92% (inactive); in test [8], 91.9% (inactive) and 106% (inactive); in [9], 95.7% (inactive) and 110% (inactive); in test [10] it was 94.5% (inactive) and 112% (inactive).

On to `CC(=O)Nc1cccc2cc(O)ccc12`, for which the growth is 99% (inactive) and 101% (inactive) and 103% (inactive) in [1]; 98.2% (inactive) and 98.1% (inactive) and 102% (inactive) in test [2]; 110% (inactive) and 116% (inactive) in [3]; 100% (inactive) and 93.1% (inactive) and 95.8% (inactive) in test [4]; 114% (inactive) and 103% (inactive) and 105% (inactive) in test [5]; 64.6% (inactive) and 88.7% (inactive) and 73.6% (inactive) in [6]. Further, the growth in test [7] is 101% (inactive) and 109% (inactive) and 84.1% (inactive); in test [8], 118% (inactive) and 111% (inactive) and 98.6% (inactive); in test [9] it was 109% (inactive) and 104% (inactive) and 98.9% (inactive); in test [10], 106% (inactive) and 110% (inactive) and 104% (inactive).

Regarding `O=C(Oc1cccc2cccnc12)c1ccccc1`, the growth was 94.3% (inactive) and 103% (inactive) in [1]; 110% (inactive) and 102% (inactive) in [2]; 107% (inactive) and 117% (inactive) in [3]; 98.8% (inactive) and 106% (inactive) in [4]; 87.1% (inactive) and 109% (inactive) in test [5]; 91% (inactive) and 110% (inactive) in [6]. In addition, the growth in [7] was -4.17% (active) and 98.3% (inactive); in test [8], 100% (inactive) and 103% (inactive); in test [9] it was 100% (inactive) and 107% (inactive); in test [10], 84.8% (inactive) and 106% (inactive).

On to `O=C(/C=C\c1ccccc1)N1c2ccccc2CC1c1c[nH]c2ccccc12` (stereo not given), for which the growth is 59.5% (inactive) in [1]; 67.3% (inactive) in test [2]; 76.9% (inactive) in test [3]; 57.1% (inactive) in test [4]; 70.1% (inactive) in test [5]; 47.5% (inactive) in [6]. Besides, the growth was 30.2% (inactive) in test [7], 64.5% (inactive) in [8], 77.7% (inactive) in test [9] and 56.6% (inactive) in test [10].

As to `CCOC(=O)/C(=C\c1ccc(-c2ccccc2)cc1)C(C)=O`, the growth is 100% (inactive) in test [1]; 101% (inactive) in test [2]; 97.3% (inactive) in test [3]; 110% (inactive) in test [4]; 103% (inactive) in test [5]; 101% (inactive) in test [6]. Besides, the growth in test [7] was 87.6% (inactive); in test [8], 111% (inactive); in test [9] it was 105% (inactive); in [10], 104% (inactive).
